Bioassay records deposited in PubChem BioAssay by National Center for Advancing Translational Sciences (NCATS).
Pf growth 96h – inhibits malaria parasite growth, 96 h; Potency, µM (titrated, usually from 28.7 µM), most hits filed as inhibitors; 320,000 compounds, 6.9% hits; AID 504834; P. falciparum luciferase reporter growth, 96 h
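P. falciparum expressing integrated firefly luciferase grown in erythrocytes (2% hematocrit, 0.05% parasitemia final) with compounds for 96 hours at 37 C, 5% CO2. Growth inhibition read as loss of luminescence after adding luciferase detection reagent.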
Shiga inhibitor – inhibitors of Shiga toxin in Vero cells. Vero cells, Shiga toxin protein synthesis inhibition reporter. inhibition, % at 38.7 µM. 290,000 compounds, 9.2% hits; in the data active means inhibition mostly above about 28%, no sharp cut-off; inactive means mostly below about 43%
Pf growth 48h – inhibits P. falciparum growth in the first generation, 48 h | P. falciparum luciferase growth in erythrocytes, 48 h | 310,000 compounds, 5.9% hits | AID 504832 | Potency, µM (highest dose often 28.7 µM), most hits filed as inhibitors
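Read-out is firefly luciferase luminescence from an integrated reporter in P. falciparum, so falling signal marks reduced parasite growth. Infected erythrocytes were at 2% hematocrit and 0.1% parasitemia (final) in Albumax-supplemented RPMI 1640.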
FBPA Giardia inh – Giardia lamblia aldolase inhibition | A8B2U2 | purified Giardia FBPA | AID 2451 | Potency, µM (titrated, usually from 59.6 µM), usual class: inhibitors | 290,000 compounds, 0.71% hits; further: nearly all actives have a fitted effect of over 55% in size
Target sequence (A8B2U2 whole entry, looked up): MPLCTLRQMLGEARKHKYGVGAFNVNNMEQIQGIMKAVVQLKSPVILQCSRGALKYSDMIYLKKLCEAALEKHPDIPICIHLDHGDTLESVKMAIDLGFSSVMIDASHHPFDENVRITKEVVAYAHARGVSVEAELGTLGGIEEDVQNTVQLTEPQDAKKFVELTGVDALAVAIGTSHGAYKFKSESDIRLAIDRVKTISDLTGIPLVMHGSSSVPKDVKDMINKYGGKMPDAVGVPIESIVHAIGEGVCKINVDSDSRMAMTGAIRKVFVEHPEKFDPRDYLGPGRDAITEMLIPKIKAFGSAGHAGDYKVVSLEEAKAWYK
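Giardia FBPA (40 nM reagent) was preincubated 10 min at RT with compound (up to 57.5 uM final), then substrate plus GAPDH/TPI/NAD/arsenate coupling system with diaphorase/resazurin was added; resorufin fluorescence (525/598 nm) was read after 20 min.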
Cycloheximide cs – counter-screen for Shiga toxin inhibitors: cycloheximide protein synthesis inhibition. 300,000 compounds, 12% hits. AID 2314. max response, %. cell reporter, cycloheximide protein synthesis inhibition counterscreen; in the data active means max response mostly above about 13%, no sharp cut-off; inactive means mostly below about 14%; further: read at 38.3 µM for the half of the compounds with a filed dose
NS1 function inh – influenza NS1 inhibition. Potency, µM (highest dose often 46.1 µM). 270,000 compounds, 0.4% hits. AID 2326; calls by dose curve; further: actives are rising curves; nearly all actives have a fitted effect of over 50% in size
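S. cerevisiae expressing influenza A NS1, grown in glucose, washed, then diluted 1:100 into pH 6.0 -URA galactose medium with 23 nl compound. Growth recovery read as OD600; NS1-free strain serves as control.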
Hits are given with their value; . = inactive; ? = inconclusive; / = no result shown; [ ] = dose if it differs, or a comment. An excerpt weighted towards active compounds, which were near 21% of everything screened. Unless noted, the call rests on the fitted dose curve; in most records, active means well fitted curve in the direction sought with a large enough effect; inconclusive means small, poorly fitted or top-dose-only effect, or another doubt; inactive means no such curve, though single readings can be large; an effect the other way counts as inactive or inconclusive.

SMILES	Pf growth 96h	Shiga inhibitor	Pf growth 48h	FBPA Giardia inh	Cycloheximide cs	NS1 function inh
O=C(N/N=C/c1ccc(O)cc1)c1csc2ccccc12	.	.	.	.	.	.
Cc1nsc2c1ccc1ccccc12	.	.	.	.	.	.
Cc1cc(-c2cccc([N+](=O)[O-])c2)nc2ccccc12	.	.	.	.	.	.
COc1ccc(OC)c(CCNC(=O)CCn2nc(C)c3c(C)n(-c4ccccc4)nc3c2=O)c1	?	.	.	/	.	.
CCOc1ccc(NC(=O)CN(C)C(=O)c2cc(S(=O)(=O)N3CCCCC3)ccc2C)cc1OCC	.	/	.	/	/	/
COc1ccc(C(=O)NC(=S)N2CCN(c3ccccc3OC)CC2)cc1OC	.	.	.	?	.	.
O=C(Nc1nc2ccccc2s1)c1cccc(N2C(=O)CCC2=O)c1	.	.	.	/	.	.
COCC(C)n1c(SCC(=O)NC(=O)Nc2ccc3c(c2)OCCO3)nc2ccccc2c1=O (centres undefined)	?	65	12µM	.	33	.
CN(c1ccccc1)S(=O)(=O)c1ccc(NC(=O)C2CC2)cc1	6.6µM	.	.	.	.	.
COCCSc1nnc(NC(=O)C(C)(C)C)s1	.	110.7	.	/	59.5	.
CC1CCN(C(=O)CN(c2ccc3c(c2)OCCO3)S(=O)(=O)c2ccccc2)CC1	.	54	?	.	36	.
CCOC(=O)OCC1OC(C#Cc2ccc(Br)cc2)C=CC1OC(=O)OCC (centres undefined)	/	/	/	.[12.9 µM]	/	/
CCCCC(=O)OCC(=O)c1[nH]c(C)c(C(C)=O)c1C	?	66	.	.	39	/
CC(=O)Nc1ccc(S(=O)(=O)NC2CC(=O)N(c3ccc4c(c3)OCCO4)C2)cc1 (centres undefined)	.	/	?	/	/	/
CCS(=O)(=O)N1Cc2ccccc2CC1C(=O)OCC(=O)N(C(C)C)C(C)C (centres undefined)	9.28µM	.	?	.	.	/
CC[C@H](C)[C@H](NC(=O)CNC(=O)[C@H](CC(C)C)NC(=O)[C@H](CC(C)C)NC(=O)[C@H](CCC(N)=O)NC(=O)[C@H](CCC(N)=O)NC(=O)[C@H](CC(=O)O)NC(=O)[C@H](CCCCN)NC(=O)[C@H](CC(C)C)NC(=O)[C@H](Cc1ccc(O)cc1)NC(=O)[C@H](CCCNC(=N)N)NC(=O)[C@H](CCC(=O)O)NC(=O)[C@@H](NC(=O)[C@H](C)NC(=O)[C@H](CC(C)C)NC(=O)[C@@H](NC(=O)[C@@H](N)CCCNC(=N)N)[C@@H](C)CC)C(C)C)C(=O)N[C@@H](Cc1c[nH]c2ccccc12)C(=O)NCC(=O)N[C@@H](CS)C(=O)N[C@@H](CO)C(=O)O	/	.	/	.	.	/
O=S(=O)(c1cccs1)N1CCN(c2ccccc2)CC1	.	.	.	.	.	.
O=C(Nc1ccc2c(c1)OCCO2)c1ccc(Br)cc1	.	.	.	.	33	.
O=P(COCCCCCOCP(=O)(c1ccccc1)c1ccccc1)(c1ccccc1)c1ccccc1	.	.	?	.	.	/
c1ccc2[nH]c(NCCCc3cnc[nH]3)nc2c1	/	.	/	?	.	/
C[C@H]1CC[C@@]2(NC1)O[C@@H]1C[C@@H]3[C@@H]4CC=C5C[C@@H](O)CC[C@]5(C)[C@@H]4CC[C@]3(C)[C@H]1[C@@H]2C	/	/	/	/	/	.
Cc1c(Cl)cccc1NC(=O)CCC(=O)NNC(=O)c1ccccc1	.	.	.	.	.	.
Cc1ccc(Nc2n[nH]c(C)c2[N+](=O)[O-])cc1	.	42.6	.	.	29.3	.
CCC(C)C(NC(=O)C1CCC(C)CC1)C(=O)NCCc1ccc(S(N)(=O)=O)cc1 (centres undefined)	.	.	.	.	.	.
COCc1nc2ccccc2n1Cc1ccccc1	?	.	.	.	20	.
SMILES	Pf growth 96h	Shiga inhibitor	Pf growth 48h	FBPA Giardia inh	Cycloheximide cs	NS1 function inh
CC(C)c1ccc(NC(=O)c2cccc(Br)c2)cc1	.	119	.	?	36	/
O=C(CSc1nnc(CN2CCOCC2)n1-c1ccccc1)N1CCc2ccccc21	13µM	.	.	.	.	.
Cc1ccccc1-c1noc(C(C)NC(=O)c2ccco2)n1 (centres undefined)	.	.	.	.	.	.
COc1ccccc1NC(=O)C1=C(C)Nc2ncnn2C1c1ccccc1C (centres undefined)	?	.	.	.	.	.
COc1ccc(C(=O)NC(=S)NCc2ccccc2)cc1	.	.	.	.	.	.
CC(OC(=O)CNC(=O)c1ccc(F)cc1)C(=O)Nc1ccc(S(=O)(=O)N2CCOCC2)cc1 (centres undefined)	.	/	.	/	/	/
CC1=CC(C)(C)[N+](C)=CN1c1ccccc1	8.3µM	.	?	.	.	.
O=C(O)c1cccc(N2C(=O)C3CC=C(Cl)CC3C2=O)c1 (centres undefined)	10µM	.	/	.	.	.
CCCCNC(=O)NS(=O)(=O)c1ccc(CO)cc1	/	.	/	.	.	/
C/C(=N\NC(=O)c1ccccc1OCCOc1ccccc1)c1ccccc1F	?	/	11.7µM	/	/	/
O=C(COC(=O)c1ccc[nH]c1=O)Nc1cc(S(=O)(=O)N2CCCCCC2)ccc1Cl	.	/	.	/	/	/
CCN(CC(=O)Nc1ccc(NC(C)=O)cc1)C(=O)c1cn(-c2ccccc2)nc1-c1cccs1	.	/	?	/	/	/
COc1ccc(C(=O)OCC(=O)N2CCOCC2)cc1S(=O)(=O)N1CCOCC1	?	/	.	/	/	/
O=c1[nH]c(C2CCN(S(=O)(=O)c3ccc(C(F)(F)F)cc3)CC2)nc2c1nnn2Cc1ccc(F)cc1	.	.	12µM	.	.	?
O=C(/C=C/c1ccc(NC(=O)c2ccccc2-c2ccccc2C(=O)O)cc1)c1ccccc1	?	37	.	.	10	?
O=C(Nc1ccc(-c2nc3ccccc3s2)cc1)c1cc(-n2cnnc2)ccc1Cl	7.38µM	.	9.28µM	/	27.0	.
CN(C)c1ncc2nc(-c3ccc(F)cc3)c(=O)n(-c3ccccc3)c2n1	/	/	/	.	/	/
CCCCn1c(=S)[nH]c2ccc(N3CCOCC3)cc2c1=O	8.28µM	.	?	.	.	/
CN1C[C@@H]2C(c3ccc(Cl)nc3)C3(c4cccnc4)CC2(C3)[C@H]1c1ccccc1 (some centres undefined)	10.4µM	.	10.4µM	.	.	.
Cc1ccc(N2C(=O)[C@@H]3[C@H](C2=O)C2c4ccccc4C=CN2[C@@H]3C(=O)c2ccco2)c(C)c1 (some centres undefined)	.	.	?	?	.	.
O=C(O)CSCC(=O)O	/	/	/	/	/	.
O=[N+]([O-])c1ccc(N2CCN(S(=O)(=O)c3ccccc3)CC2)cc1NCCN1CCOCC1	9.3µM	.	13µM	.	.	.
CCCOC(=O)N1CCN(/[N+]([O-])=N/Oc2ccc([N+](=O)[O-])cc2[N+](=O)[O-])CC1	/	.	/	.	.	/
CCOc1nc(SCCOc2ccc(C)cc2)nc(N(C)C)n1	?	.	9.3µM	.	.	.
COc1ccc(C(=O)CCc2nc3ccccc3s2)cc1	?	41	.	.	50	.
SMILES	Pf growth 96h	Shiga inhibitor	Pf growth 48h	FBPA Giardia inh	Cycloheximide cs	NS1 function inh
Cc1ccnc(SCC(=O)Nc2sccc2C#N)n1	?	.	.	/	12	.
Cc1cc(NC(=O)c2ccco2)sc1C	.	/	.	/	/	/
Cc1ccccc1C(=O)c1c[nH]c(C(=O)NCCc2ccccn2)c1	9.3µM	.	12µM	.	.	/
CCNC(=O)Cc1ccc(NS(=O)(=O)c2ccc(F)cc2)cc1	.	.	.	.	.	?
CCC(=O)Nc1cccc(C2=NOC3(C2)C[C@H](C(N)=O)N(C(=O)CC#N)C3)c1 (some centres undefined)	.	.	.	.	.	.
Cc1ccccc1OCCC(=O)OCC(=O)Nc1ccc(N2CCOCC2)cc1	.	.	.	/	13.7	.
COc1ccc(-c2c(C)nc(N)nc2-c2ccc(OC)cc2O)cc1	?	.	?	.	.	.
Cc1noc(C)c1CSCC(=O)Nc1nc(-c2ccc(F)c(F)c2)cs1	?	/	10µM	/	/	/
O=C(Nc1ccccc1C(=O)NC1CCCCC1)c1ccco1	?	.	.	.	.	.
Cc1c(C(=O)N(Cc2cccc(Br)c2)C2CCS(=O)(=O)C2)oc2ccc(F)cc12 (centres undefined)	13µM	.	?	/	.	.
